Experiment [1] deals with BDNF/NT-3 growth factors receptor (Homo sapiens) (UniProt Q16620). As to conditions: at 10 µM.
For experiment [2], the target named is T1, Tyrosine-protein kinase TXK (Homo sapiens) (UniProt P42681).
T1 sequence (whole entry): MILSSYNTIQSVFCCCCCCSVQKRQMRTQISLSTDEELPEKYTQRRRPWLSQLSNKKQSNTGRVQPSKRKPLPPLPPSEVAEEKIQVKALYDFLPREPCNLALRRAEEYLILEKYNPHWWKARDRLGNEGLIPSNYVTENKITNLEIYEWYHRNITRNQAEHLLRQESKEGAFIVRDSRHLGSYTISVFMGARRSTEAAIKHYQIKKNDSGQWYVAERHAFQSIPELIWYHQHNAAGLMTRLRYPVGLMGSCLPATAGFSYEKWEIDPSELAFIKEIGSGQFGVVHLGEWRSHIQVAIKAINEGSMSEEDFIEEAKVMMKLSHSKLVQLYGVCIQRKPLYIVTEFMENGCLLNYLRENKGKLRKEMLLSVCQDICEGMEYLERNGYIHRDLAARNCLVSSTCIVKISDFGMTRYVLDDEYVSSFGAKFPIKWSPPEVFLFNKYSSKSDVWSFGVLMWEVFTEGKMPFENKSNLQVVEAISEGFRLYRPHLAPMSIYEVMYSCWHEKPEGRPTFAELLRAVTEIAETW
As to conditions: at 1 µM.

For experiment [3], the target named is T1, Tyrosine-protein kinase TXK (Homo sapiens). As to conditions: at 10 µM.
Experiment [4] has as its target T2, Serine/threonine-protein kinase ULK2 (Homo sapiens) (UniProt Q8IYT8).
T2 sequence (whole entry): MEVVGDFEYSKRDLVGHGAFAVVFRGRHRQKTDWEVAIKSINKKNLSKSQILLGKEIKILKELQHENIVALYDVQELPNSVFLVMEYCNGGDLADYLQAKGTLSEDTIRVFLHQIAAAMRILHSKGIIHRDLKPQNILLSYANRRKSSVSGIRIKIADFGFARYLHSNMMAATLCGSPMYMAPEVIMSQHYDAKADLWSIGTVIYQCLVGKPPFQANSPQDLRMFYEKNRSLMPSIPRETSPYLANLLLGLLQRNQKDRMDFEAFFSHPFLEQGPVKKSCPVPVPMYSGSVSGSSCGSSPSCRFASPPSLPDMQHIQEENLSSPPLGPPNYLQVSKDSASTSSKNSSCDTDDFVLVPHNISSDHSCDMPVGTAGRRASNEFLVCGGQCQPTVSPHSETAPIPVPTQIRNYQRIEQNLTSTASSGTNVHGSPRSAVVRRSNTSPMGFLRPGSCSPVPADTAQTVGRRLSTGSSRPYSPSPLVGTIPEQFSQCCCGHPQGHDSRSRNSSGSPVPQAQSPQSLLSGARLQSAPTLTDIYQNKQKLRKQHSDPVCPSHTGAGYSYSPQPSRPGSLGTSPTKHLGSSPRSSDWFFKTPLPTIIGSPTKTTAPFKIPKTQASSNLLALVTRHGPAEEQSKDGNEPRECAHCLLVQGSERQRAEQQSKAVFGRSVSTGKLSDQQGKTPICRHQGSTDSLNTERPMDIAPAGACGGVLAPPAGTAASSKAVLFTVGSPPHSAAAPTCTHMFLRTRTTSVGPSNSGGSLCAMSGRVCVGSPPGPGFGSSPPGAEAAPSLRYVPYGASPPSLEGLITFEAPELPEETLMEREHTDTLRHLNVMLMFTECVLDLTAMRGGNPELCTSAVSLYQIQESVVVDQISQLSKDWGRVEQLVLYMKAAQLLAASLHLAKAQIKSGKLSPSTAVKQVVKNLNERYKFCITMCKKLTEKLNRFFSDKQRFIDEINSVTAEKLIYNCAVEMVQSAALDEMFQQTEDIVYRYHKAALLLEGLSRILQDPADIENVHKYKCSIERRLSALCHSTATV
As to conditions: at 1 µM.

The target of experiment [5] is T2, Serine/threonine-protein kinase ULK2 (Homo sapiens). As to conditions: at 10 µM.
The target of experiment [6] is T3, Serine/threonine-protein kinase ULK3 (Homo sapiens) (UniProt Q6PHR2).
T3 sequence (whole entry): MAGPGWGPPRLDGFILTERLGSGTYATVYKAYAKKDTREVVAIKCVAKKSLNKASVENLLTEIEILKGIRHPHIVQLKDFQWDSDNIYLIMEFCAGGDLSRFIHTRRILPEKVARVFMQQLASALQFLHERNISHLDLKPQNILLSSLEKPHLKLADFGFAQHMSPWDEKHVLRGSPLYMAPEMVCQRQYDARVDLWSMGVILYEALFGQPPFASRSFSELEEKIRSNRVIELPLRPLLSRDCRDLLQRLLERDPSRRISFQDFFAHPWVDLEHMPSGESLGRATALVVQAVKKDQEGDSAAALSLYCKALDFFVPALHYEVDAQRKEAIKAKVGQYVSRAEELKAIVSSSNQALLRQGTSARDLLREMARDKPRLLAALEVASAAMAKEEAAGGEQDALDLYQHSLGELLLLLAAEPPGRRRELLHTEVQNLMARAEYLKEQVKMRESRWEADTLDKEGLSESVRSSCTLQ
As to conditions: at 1 µM.

Experiment [7] concerns the target T3, Serine/threonine-protein kinase ULK3 (Homo sapiens). As to conditions: at 10 µM.
Experiment [8] deals with Serine/threonine-protein kinase VRK2 (Homo sapiens) (UniProt Q86Y07). As to conditions: at 1 µM.
Serine/threonine-protein kinase VRK2 (Homo sapiens), sequence (Q86Y07 whole entry): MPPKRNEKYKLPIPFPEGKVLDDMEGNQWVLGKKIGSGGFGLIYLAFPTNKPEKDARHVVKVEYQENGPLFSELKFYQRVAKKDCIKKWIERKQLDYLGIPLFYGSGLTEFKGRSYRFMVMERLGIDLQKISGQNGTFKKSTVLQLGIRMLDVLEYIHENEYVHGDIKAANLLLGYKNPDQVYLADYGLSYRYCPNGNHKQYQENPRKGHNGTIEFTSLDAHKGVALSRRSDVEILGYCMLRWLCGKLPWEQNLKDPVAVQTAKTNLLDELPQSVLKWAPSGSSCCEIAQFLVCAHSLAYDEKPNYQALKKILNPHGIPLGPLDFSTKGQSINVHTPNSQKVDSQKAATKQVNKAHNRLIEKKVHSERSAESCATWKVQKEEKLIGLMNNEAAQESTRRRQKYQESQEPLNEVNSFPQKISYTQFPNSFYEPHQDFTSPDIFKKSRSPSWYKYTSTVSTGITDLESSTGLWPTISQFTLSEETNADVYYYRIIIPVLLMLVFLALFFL
For experiment [9] the target is unchanged. As to conditions: at 10 µM.
Experiment [10] has as its target Serine/threonine-protein kinase WNK2 (Homo sapiens) (UniProt Q9Y3S1). As to conditions: at 1 µM.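 Further: residual WNK2 kinase activity expressed as percent of uninhibited control, assayed in MOPS buffer at pH 7.0 containing EDTA.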

Each structure is given as a SMILES string.

Serine/threonine-protein kinase WNK2 (Homo sapiens), sequence (Q9Y3S1 whole entry): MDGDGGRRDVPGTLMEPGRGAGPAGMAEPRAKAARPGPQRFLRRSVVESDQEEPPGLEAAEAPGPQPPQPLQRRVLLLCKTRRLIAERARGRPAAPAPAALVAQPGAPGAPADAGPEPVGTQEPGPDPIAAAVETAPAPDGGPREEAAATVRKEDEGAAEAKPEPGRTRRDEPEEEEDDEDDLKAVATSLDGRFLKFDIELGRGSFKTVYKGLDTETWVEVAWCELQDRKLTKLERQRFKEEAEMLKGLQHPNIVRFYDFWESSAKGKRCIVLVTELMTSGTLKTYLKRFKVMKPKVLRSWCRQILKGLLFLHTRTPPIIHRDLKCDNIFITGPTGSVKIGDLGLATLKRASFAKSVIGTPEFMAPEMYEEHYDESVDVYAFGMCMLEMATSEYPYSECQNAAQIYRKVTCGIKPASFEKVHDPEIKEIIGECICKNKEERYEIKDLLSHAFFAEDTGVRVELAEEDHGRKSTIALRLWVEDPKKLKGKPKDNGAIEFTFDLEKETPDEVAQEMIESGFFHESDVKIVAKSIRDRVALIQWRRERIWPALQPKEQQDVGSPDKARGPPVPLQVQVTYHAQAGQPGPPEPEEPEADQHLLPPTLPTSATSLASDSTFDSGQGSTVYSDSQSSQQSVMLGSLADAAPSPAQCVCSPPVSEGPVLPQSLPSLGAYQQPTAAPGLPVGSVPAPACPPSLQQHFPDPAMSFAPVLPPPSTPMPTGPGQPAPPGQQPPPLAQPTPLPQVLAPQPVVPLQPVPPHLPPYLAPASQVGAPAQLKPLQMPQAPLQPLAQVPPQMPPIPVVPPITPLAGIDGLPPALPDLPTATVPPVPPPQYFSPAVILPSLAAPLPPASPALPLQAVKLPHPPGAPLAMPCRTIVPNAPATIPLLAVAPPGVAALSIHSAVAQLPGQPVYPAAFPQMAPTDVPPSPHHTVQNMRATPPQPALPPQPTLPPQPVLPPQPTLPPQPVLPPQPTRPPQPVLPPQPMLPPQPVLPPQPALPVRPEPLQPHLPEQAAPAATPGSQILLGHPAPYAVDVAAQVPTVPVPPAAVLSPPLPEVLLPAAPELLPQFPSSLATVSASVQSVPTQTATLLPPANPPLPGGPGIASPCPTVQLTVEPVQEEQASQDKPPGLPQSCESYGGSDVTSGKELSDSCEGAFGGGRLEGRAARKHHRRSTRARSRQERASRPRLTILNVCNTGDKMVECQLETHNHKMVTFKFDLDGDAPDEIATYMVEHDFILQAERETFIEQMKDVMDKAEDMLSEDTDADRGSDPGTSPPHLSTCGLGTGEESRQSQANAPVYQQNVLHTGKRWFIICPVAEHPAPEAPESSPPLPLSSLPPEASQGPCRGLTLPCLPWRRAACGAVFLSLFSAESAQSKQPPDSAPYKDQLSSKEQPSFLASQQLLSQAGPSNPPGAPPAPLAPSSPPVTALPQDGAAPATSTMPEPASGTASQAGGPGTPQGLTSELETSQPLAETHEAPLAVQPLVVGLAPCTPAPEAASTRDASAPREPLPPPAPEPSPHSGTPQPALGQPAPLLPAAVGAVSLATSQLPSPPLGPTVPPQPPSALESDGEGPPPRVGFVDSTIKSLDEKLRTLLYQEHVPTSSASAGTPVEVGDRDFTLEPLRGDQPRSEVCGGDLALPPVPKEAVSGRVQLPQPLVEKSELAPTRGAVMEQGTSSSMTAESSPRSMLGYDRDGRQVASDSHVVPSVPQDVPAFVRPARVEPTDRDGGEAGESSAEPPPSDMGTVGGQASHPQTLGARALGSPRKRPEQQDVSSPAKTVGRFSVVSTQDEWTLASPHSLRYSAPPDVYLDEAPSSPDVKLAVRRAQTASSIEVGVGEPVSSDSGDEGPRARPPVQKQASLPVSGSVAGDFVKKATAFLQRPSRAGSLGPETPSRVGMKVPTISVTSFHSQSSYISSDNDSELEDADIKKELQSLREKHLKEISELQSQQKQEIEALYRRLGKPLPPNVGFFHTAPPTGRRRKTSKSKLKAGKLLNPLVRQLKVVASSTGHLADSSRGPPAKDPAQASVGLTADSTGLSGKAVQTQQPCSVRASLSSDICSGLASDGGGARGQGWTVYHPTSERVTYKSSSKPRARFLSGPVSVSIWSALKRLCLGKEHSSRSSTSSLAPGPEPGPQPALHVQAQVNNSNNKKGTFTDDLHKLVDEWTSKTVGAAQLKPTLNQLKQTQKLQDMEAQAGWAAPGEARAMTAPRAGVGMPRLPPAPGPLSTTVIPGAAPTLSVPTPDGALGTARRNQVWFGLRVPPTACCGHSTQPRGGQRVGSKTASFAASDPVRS
BDNF/NT-3 growth factors receptor (Homo sapiens), sequence (Q16620 32-822 limits assumed): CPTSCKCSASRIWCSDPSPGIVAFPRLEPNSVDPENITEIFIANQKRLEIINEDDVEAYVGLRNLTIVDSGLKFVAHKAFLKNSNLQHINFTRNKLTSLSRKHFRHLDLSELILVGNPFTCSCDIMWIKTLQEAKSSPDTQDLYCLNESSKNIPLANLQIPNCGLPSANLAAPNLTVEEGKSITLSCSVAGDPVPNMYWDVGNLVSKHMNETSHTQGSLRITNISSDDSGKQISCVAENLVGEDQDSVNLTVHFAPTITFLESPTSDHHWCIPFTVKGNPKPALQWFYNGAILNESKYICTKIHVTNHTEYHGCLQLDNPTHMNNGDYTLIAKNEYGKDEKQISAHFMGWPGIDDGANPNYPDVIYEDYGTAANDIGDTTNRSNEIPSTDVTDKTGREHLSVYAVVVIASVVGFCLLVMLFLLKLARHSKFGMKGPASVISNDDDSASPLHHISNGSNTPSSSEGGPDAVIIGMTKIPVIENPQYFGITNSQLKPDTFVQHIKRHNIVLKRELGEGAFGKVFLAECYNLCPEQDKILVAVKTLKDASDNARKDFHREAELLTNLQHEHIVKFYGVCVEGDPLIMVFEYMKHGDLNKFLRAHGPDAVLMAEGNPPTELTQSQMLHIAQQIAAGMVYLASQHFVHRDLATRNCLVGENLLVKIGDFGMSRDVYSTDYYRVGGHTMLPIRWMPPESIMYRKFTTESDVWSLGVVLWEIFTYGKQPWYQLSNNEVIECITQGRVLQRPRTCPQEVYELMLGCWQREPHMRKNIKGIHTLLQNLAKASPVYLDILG

Consider `COc1cc2ncnc(Nc3ccc(Oc4ccccc4)cc3)c2cc1OC`, for which the residual activity is 147% in [1]; 56% in [2]; 34% in experiment [3]; 109% in experiment [4]; 95% in experiment [5]; 96% in experiment [6]. The residual activity in experiment [7] is 79%; in experiment [8], 99% (inactive); in experiment [9], 73%; in experiment [10] it was 92% (inactive).
In the case of `O=C(O)c1ccc2c3c1cccc3c(=O)n1c3ccccc3nc21`, the residual activity in experiment [1] was determined as 59%; in experiment [2] it was 77%; in experiment [3] it was 60%; in experiment [4], 90%; in experiment [5], 48%; in experiment [6], 91%. Besides, the residual activity in experiment [7] is 70%; in experiment [8] it was 105% (inactive); in [9], 89%; in experiment [10], 113% (inactive).
For `O=Nc1c(-c2c(O)[nH]c3ccccc23)[nH]c2ccccc12`, the residual activity in experiment [1] amounted to 0%; in experiment [2], 45%; in experiment [3], 11%; in experiment [4], 93%; in [5], 59%; in experiment [6], 55%. Besides, the residual activity in experiment [7] is 12%; in experiment [8], 71% (inactive); in experiment [9], 28%; in [10], 90% (inactive).
Consider `Cn1cc(/C=C2\C(=O)Nc3ccc(S(N)(=O)=O)cc32)c2ccccc21`, for which the residual activity in experiment [1] was -12%; in experiment [2], 75%; in [3], 47%; in [4], 43%; in [5], 24%; in [6], 19%. Further, the residual activity in [7] is 4%; in experiment [8], 114% (inactive); in experiment [9] it was 93%; in experiment [10], 111% (inactive).
On to `CC#CC(=O)Nc1cc2c(Nc3ccc(F)c(Cl)c3)ncnc2cn1`, for which the residual activity in experiment [1] stood at 103%; in experiment [2], 52%; in experiment [3], 14%; in experiment [4] it was 99%; in [5] it was 97%; in experiment [6], 116%. The residual activity in experiment [7] was 97%; in experiment [8] it was 97% (inactive); in experiment [9], 92%; in [10], 103% (inactive).
As for `CC(=O)c1ccc(N2CCOCC2)cc1O`, the residual activity in experiment [1] came out at 108%; in [2] it was 85%; in experiment [3] it was 86%; in experiment [4], 106%; in experiment [5], 90%; in [6], 106%. Also, the results for the residual activity in [7], in experiment [8] and in experiment [9] were 90%, 107% (inactive) and 96%, respectively.
`COc1ccc(CNc2nc(N(CCO)CCO)nc3c2ncn3C(C)C)cc1`: the residual activity in experiment [1] was 96%; in experiment [2], 87%; in experiment [3] it was 89%; in experiment [4], 97%; in experiment [5], 97%; in experiment [6], 81%. In addition, the residual activity in experiment [7] was 82%; in experiment [8], 79% (inactive); in experiment [9], 46%; in experiment [10] it was 88% (inactive).
For the compound `O=C1NC(=O)/C(=C/c2ccc3c(c2)OC(F)(F)O3)S1`, the residual activity in [1] worked out at 24%; in experiment [2], 109%; in [3] it was 104%; in [4], 106%; in [5], 97%; in experiment [6] it was 105%. Moreover, the residual activity is 89% in [7], 112% (inactive) in experiment [8], 97% in [9] and 114% (inactive) in [10].
As to `O=C1Nc2ccccc2/C1=C1/Nc2ccccc2/C1=N\OCCC(O)CO` (centres undefined), the residual activity in [1] is 0%; in experiment [2] it was 31%; in experiment [3], 3%; in experiment [4] it was 98%; in experiment [5], 74%; in experiment [6], 27%. Moreover, the residual activity in [7] is 5%; in [8], 69% (inactive); in experiment [9], 26%; in experiment [10] it was 71% (inactive).
In the case of `O=C1Nc2cc(Br)ccc2/C1=C1/Nc2ccccc2/C1=N\O`, the residual activity in [1] was -1%; in experiment [2], 13%; in experiment [3], 23%; in [4], 102%; in experiment [5], 98%; in experiment [6], 55%. In addition, the residual activity in experiment [7] is 16%; in [8], 94% (inactive); in [9], 90%; in experiment [10], 89% (inactive).
Regarding `CCOc1cc2ncnc(Nc3cccc(Br)c3)c2cc1OCC`, the residual activity in experiment [1] is 88%; in experiment [2] it was 75%; in experiment [3] it was 24%; in experiment [4], 94%; in experiment [5], 78%; in experiment [6], 96%. Moreover, the residual activity in [7] is 71%; in experiment [8], 99% (inactive); in [9] it was 74%; in [10] it was 102% (inactive).
On to `Oc1n[nH]c2nnc(-c3c(-c4ccccc4)nn4ccccc34)cc12`, for which the residual activity in experiment [1] was 84%; in [2] it was 73%; in experiment [3], 67%; in experiment [4], 91%; in [5], 91%; in [6], 92%. Further, the residual activity is 95% in [7], 89% (inactive) in [8], 82% in experiment [9] and 93% (inactive) in [10].
In the case of `O=c1c2ccccc2[nH]c(=S)n1CCN1CCC(=C(c2ccc(F)cc2)c2ccc(F)cc2)CC1`, the residual activity in experiment [1] is 59%; in experiment [2], 102%; in experiment [3] it was 80%; in experiment [4] it was 109%; in experiment [5], 98%; in experiment [6] it was 107%. Besides, the residual activity in [7] was 94%; in experiment [8], 116% (inactive); in [9] it was 99%; in experiment [10] it was 113% (inactive).
With `Cc1ccc(S(=O)(=O)/C=C/C#N)cc1`, the residual activity was found to be 105% in [1]; 79% in experiment [2]; 87% in experiment [3]; 109% in experiment [4]; 104% in experiment [5]; 97% in [6]. The residual activity in experiment [7] is 98%; in experiment [8] it was 91% (inactive); in experiment [9], 97%; in [10], 94% (inactive).
As for `Cc1nc2cc3nc(-c4cccs4)cnc3cc2n1C`, the residual activity is 45% in experiment [1]; 108% in [2]; 75% in experiment [3]; 108% in experiment [4]; 107% in experiment [5]; 106% in [6]. For the same compound, the residual activity is 85% in [7], 111% (inactive) in experiment [8], 84% in experiment [9] and 117% (inactive) in experiment [10].
In the case of `COc1cccc(-c2cc(=O)c3ccccc3o2)c1N`, the residual activity came out at 87% in [1]; 77% in experiment [2]; 73% in experiment [3]; 117% in [4]; 108% in experiment [5]; 100% in [6]. The residual activity is 105% in experiment [7], 99% (inactive) in experiment [8], 96% in experiment [9] and 104% (inactive) in experiment [10].

The term residual activity denotes the signal under treatment as a percentage of the control signal.
